The record followed here is PubChem BioAssay.

The structures appear in SMILES notation. Activity calls are given as the source filed them. How the calls were made is not given here.

Sequence of Pantothenate synthetase (Mycobacterium tuberculosis (strain ATCC 25618 / H37Rv)) (P9WIL5 whole entry, looked up): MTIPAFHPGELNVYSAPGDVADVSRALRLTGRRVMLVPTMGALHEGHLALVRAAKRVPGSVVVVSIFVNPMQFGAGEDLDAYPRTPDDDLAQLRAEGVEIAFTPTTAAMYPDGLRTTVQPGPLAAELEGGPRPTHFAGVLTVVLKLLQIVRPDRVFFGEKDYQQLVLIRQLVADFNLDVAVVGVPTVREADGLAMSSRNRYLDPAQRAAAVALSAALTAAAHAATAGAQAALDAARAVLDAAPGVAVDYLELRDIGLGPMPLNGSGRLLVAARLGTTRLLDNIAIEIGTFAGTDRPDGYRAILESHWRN

The assay concerns the target Pantothenate synthetase (Mycobacterium tuberculosis (strain ATCC 25618 / H37Rv)) (UniProt P9WIL5). Description: Recombinant Mtb pantothenate synthetase (PanC) inhibitors, coupled enzyme, confirmatory (AID 375).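 Further: 0% = full reaction with vehicle and 100% = no enzyme background.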 The following applies: coupled enzyme assay; at 10 µM, active compounds read high.
Turning to `CC1(C)CC(=O)C2=C(C1)NC(=O)CC2c1ccc(N(CCC#N)CCC#N)cc1` (stereo not given), the inhibition (in general, how much of the control response was suppressed) is 9% (inactive).

`COC(=O)c1sc(N)c(C(=O)OC)c1COC(=O)C1CC(=O)N(Cc2ccco2)C1` (stereo not given): the inhibition was 3% (inactive).

Regarding `O=C(NCc1ccc2c(c1)OCO2)C1CCCN(S(=O)(=O)c2cccc3cccnc23)C1` (stereo not given), the inhibition is 0% (inactive).

For `CCC(=O)N[C@@H]1CC(C(C)(C)NC(=O)CC)CC=C1C` (stereo not given in full), the inhibition is 6% (inactive).

As to `CC(C(=O)O)c1ccc(-c2ccccc2)c(F)c1` (stereo not given), the inhibition was 0% (inactive).

Turning to `COc1ccc(N(CC(=O)NC2CCCC2)C(=O)Cn2nnc(-c3ccc(C)cc3)n2)cc1`, the inhibition is 0% (inactive).

Regarding `O=C(CSc1nc(-c2ccco2)cc(C(F)(F)F)n1)NCCCn1ccnc1`, the inhibition is 8% (inactive).

Regarding `Cc1ccc(-n2nc3cc(Cl)c(NC(=O)c4ccco4)cc3n2)cc1`, the inhibition was 3% (inactive).

Regarding `O=C(NCCc1c[nH]c2ccccc12)c1cnc2n(c1=O)CCS2`, the inhibition was 1% (inactive).

In the case of `COc1ccc(Nc2nc(-c3sc(N)nc3C)cs2)cc1`, the inhibition was 3% (inactive).

For the molecule `Cc1cc(C(=O)N2CCN(C(c3ccccc3)c3ccccc3)CC2)no1`, the inhibition is 3% (inactive).

For the molecule `COC(=O)CN1C(=O)CC(C)(C)S(=O)c2ccccc21` (stereo not given), the inhibition is 0% (inactive).

Take `Clc1ccc(SCCCCn2ccnc2)cc1`: the inhibition was 8% (inactive).

Turning to `COc1ccc(CN(Cc2nc3ccccc3c(=O)[nH]2)C(=O)NC2CCCCC2)cc1`, the inhibition was 5% (inactive).

`C=CCn1c(=S)[nH]c2nc3c(cc2c1=O)COC(C)(C)C3`: the inhibition is 16% (inactive).

With `CC(=O)Nc1ccc(N2CCN(Cc3ccccc3F)CC2)cc1`, the inhibition is 0% (inactive).

Regarding `CCc1ccc(CCC(=O)Nc2ccc(C)c(C)c2)o1`, the inhibition is 4% (inactive).

As to `COc1ccc(Cn2c(-c3ccco3)nc3oc4ccccc4c(=O)c3c2=O)cc1`, the inhibition is 0% (inactive).

For `Cc1noc(C)c1CSc1nc2cc(S(=O)(=O)N3CCOCC3)ccc2o1`, the inhibition is 0% (inactive).

As to `O=C(NC1CCCCC1)c1nc2c(nnn2Cc2ccccc2Cl)c(=O)[nH]1`, the inhibition was 0% (inactive).

As to `Cc1cccc(C(=O)N(C)c2nnc(-c3ccncc3)s2)c1`, the inhibition was 0% (inactive).

Take `COc1ccc(OC)c2[nH]c(=O)c(CCNC(=O)C(C)C)cc12`: the inhibition was 0% (inactive).

Take `O=C(CSc1ncnc2ccccc12)NCCCO`: the inhibition is 0% (inactive).

For the molecule `O=C(O)CC1=C(O)C(=O)N(c2ccccc2)C1c1ccccc1` (stereo not given), the inhibition was 0% (inactive).

For `CCN(C(=O)c1cc(Cl)ccc1OC)C1CCCCC1`, the inhibition is 0% (inactive).

For the molecule `CCC(C)n1ncn(-c2ccc(N3CCN(c4ccc(OCC5COC(Cn6cncn6)(c6ccc(Cl)cc6Cl)O5)cc4)CC3)cc2)c1=O` (stereo not given), the inhibition was 8% (inactive).

Take `COc1ccc(N2CC(C(=O)Nc3ccc(F)cc3F)CC2=O)cc1` (stereo not given): the inhibition was 1% (inactive).

As for `C[C@]12C=CC(=O)C=C1CC[C@H]1[C@@H]3C[C@@H](O)[C@](O)(C(=O)CO)[C@@]3(C)C[C@H](O)[C@@]12F`, the inhibition was 0% (inactive).

Take `COc1ccccc1OCC(=O)N1CCN(c2ccccc2OC)CC1`: the inhibition was 0% (inactive).

On to `CCC1Oc2ccc(C)cc2N(CC(=O)N(Cc2cccnc2)Cc2ccc(C)o2)C1=O` (stereo not given), for which the inhibition is 4% (inactive).

As for `CC1CCCN(c2ccc(C(=O)NCc3cccs3)cn2)C1` (stereo not given), the inhibition is 1% (inactive).

Regarding `COC(=O)C1=C(C)n2nnnc2NC1c1ccc(Cl)cc1` (stereo not given), the inhibition is 2% (inactive).

Regarding `CC(=O)Nn1c(C)nnc1-n1nc(C)cc1C`, the inhibition was 0% (inactive).

For `CCCCCCC1/C(=N/O)CCC1C(=O)OC` (stereo not given), the inhibition was 0% (inactive).

Consider `CCOC(=O)C1/C(=N\O)CC(C)(O)C(C(=O)OCC)C1c1ccc(N(C)C)cc1` (stereo not given), for which the inhibition is 0% (inactive).

On to `Cc1onc(-c2ccccc2Cl)c1C(=O)Nc1cnn(Cc2ccccc2)c1`, for which the inhibition was 0% (inactive).

Take `C=CCN1C(=O)C2(C(C#N)=C(N)Oc3n[nH]c(CCC)c32)c2ccccc21` (stereo not given): the inhibition was 0% (inactive).

As to `CCOc1ccc(-c2nnc(N)s2)cc1`, the inhibition was 0% (inactive).

For the molecule `CCn1c(SCC(=O)c2ccc(F)cc2)nnc1-c1ccoc1C`, the inhibition was 4% (inactive).

On to `O=C(c1ccc(Cl)c(Cl)c1)N1CCOCC1`, for which the inhibition is 5% (inactive).
